From PubChem BioAssay AID651687 (Broad Institute, 2012) come the findings set out here.

The campaign covered roughly 350,000 compounds. About 600 (0.17%) were called active.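 How the source made its calls: active means every replicate shows inhibition of at least 40%; inconclusive means mean inhibition at least 40% but some replicate below; inactive means the rest.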 This excerpt belongs to a sample that is enriched for actives.

This experiment is described as follows: compounds lowering acetylated PGC1a in cells – cell-based, U2OS, AlphaScreen, inhibitor mode, primary screen (AID 651687).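 Further: 0% = neutral control wells and 100% = positive control wells.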 As to conditions: U2OS PGC1a acetylation, AlphaScreen anti-acetyl-lysine; at 15.6 µM; stronger effect = higher value.
In general, inhibition refers to the drop in the measured response relative to a control, in per cent. Turning to `COC1C(O)C(C)OC(OC2CCC3(C=O)C(CCC4C3CCC3(C)C(C5=CC(=O)OC5)CCC43O)C2)C1O` (stereo not given), the inhibition was 82.1% (active).
On to `O=c1[nH]c2ccccc2n1C1CCN(C(c2ccccc2)c2nnnn2Cc2ccccc2)CC1` (stereo not given), for which the inhibition is 10.6% (inactive).
The same measure for `O=C(Cc1ccncc1)N1CCCCN2[C@@H](CO)[C@H](c3ccc(-c4ccncc4)cc3)[C@@H]2C1`: 1.83% (inactive); for `COC(=O)C(c1ccccc1)N1CCCCCC1` (stereo not given): 5.94% (inactive); for `CCC(C)(O)C(=O)OC1C(=O)OC2CC3C(C)=CC(=O)C(O)C3(C)C3C4(O)OCC23C1C(C)C4O` (stereo not given): 80% (active).
Next, `c1ccc(C(CN2CCCCC2)c2ccccc2)cc1`: 40.7% (active); `CCOC(=O)c1cccc(C2=C(CNC(=O)c3ccncc3)[C@H]3CC[C@@H](C2)N3Cc2ccccc2)c1`: -1.43% (inactive).
For `O=C(NCC1=C(c2ccc3ccccc3c2)C[C@@H]2CC[C@H]1N2Cc1ccco1)c1cccs1`, the inhibition is -0.267% (inactive).
For `O=C(Cc1cccnc1)N1CCCCN2[C@@H](CO)[C@H](c3ccc(C#CC4CCCC4)cc3)[C@@H]2C1`, the inhibition was -10.8% (inactive).
The same measure for `O=C(Cc1ccncc1)N1CCCCN2[C@H](CO)[C@@H](c3ccc(C#CC4(O)CCCC4)cc3)[C@H]2C1`: -7.38% (inactive).
Next, `COC(=O)C1=C(c2ccc(OCc3ccccc3)cc2)C[C@@H]2CC[C@H]1N2C(=O)NCc1cccc(F)c1`: -39.8% (inactive); `O=C(c1ccccc1)C(O)(CN1CCCCC1)c1ccccc1` (stereo not given): -2.16% (inactive).
Turning to `OC[C@@H]1[C@H]2c3ccccc3NC[C@H]2N1Cc1cccnc1`, the inhibition was 3.98% (inactive).
Turning to `N#Cc1cccc(-c2ccc([C@H]3[C@@H](CO)N4CCCCN(C(=O)Cc5cccnc5)C[C@@H]34)cc2)c1`, the inhibition was -1.39% (inactive).
The same measure for `COC(=O)C[C@@H]1CC[C@@H]2NC[C@@H](O)COC[C@H]2O1`: -2.11% (inactive).
